Measurements taken from PubChem BioAssay.
Values without a mark were called inactive. The rule behind the calls is not given here.

Target: Pantothenate synthetase (Mycobacterium tuberculosis (strain ATCC 25618 / H37Rv)) (UniProt P9WIL5)
Test: Coupled enzyme confirmation of inhibitors against recombinant Mtb PanC (AID 375);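 note: 0% = full reaction with vehicle and 100% = no enzyme background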
Conditions: coupled enzyme assay; at 10 µM, hits give high values

Chain of Pantothenate synthetase (Mycobacterium tuberculosis (strain ATCC 25618 / H37Rv)) (P9WIL5 whole entry, looked up): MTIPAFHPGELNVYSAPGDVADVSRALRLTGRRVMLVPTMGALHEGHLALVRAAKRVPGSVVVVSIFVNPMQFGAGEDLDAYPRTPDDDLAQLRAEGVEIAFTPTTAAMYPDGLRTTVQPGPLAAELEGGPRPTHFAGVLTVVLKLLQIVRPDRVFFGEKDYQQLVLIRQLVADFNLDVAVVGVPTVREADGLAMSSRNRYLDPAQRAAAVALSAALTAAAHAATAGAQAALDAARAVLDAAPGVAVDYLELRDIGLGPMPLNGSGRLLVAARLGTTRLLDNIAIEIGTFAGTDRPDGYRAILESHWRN

Row | SMILES | inhibition [%]
1 | COc1ccccc1OCc1nc2ccccc2[nH]1 | 0
2 | Cc1csc(NC(=O)CCCSc2nc3ccccc3s2)n1 | 0
3 | CCN(CCCc1ccccc1)CCCc1ccccc1 | 0
4 | Cc1c(C(=O)NCc2ccccn2)sc2nc(-c3ccc(F)cc3)cn12 | 0
5 | Cc1ccc(-c2nnn(CC(=O)N(Cc3cccs3)C(C(=O)NC(C)(C)C)c3ccc(C)o3)n2)o1 (stereo not given) | 0
6 | CSC(=O)CC(=O)NC(=O)c1ccccc1 | 1
7 | COc1ccc(N2CCN(CCCNC(=O)C3CCCN(S(=O)(=O)c4cnc[nH]4)C3)CC2)cc1 (stereo not given) | 0
8 | CC(O)Cn1cnc2c1c(=O)n(C)c(=O)n2C (stereo not given) | 2
9 | O=C(O)C1C2CCC(C2)C1C(=O)NCCCn1ccnc1 (stereo not given) | 12
10 | CCn1c(CCNC(=O)c2ccc(OC)c(OC)c2)nc2ccccc21 | 3
11 | CCn1cc(SCC(=O)Nc2cc(C)on2)c2ccccc21 | 0
12 | CCOC(=O)c1ccc(Oc2cc(C)nc(SC)n2)cc1 | 0
13 | Cc1ccc(NC(=O)CCC(=O)OCC(F)(F)C(F)F)cc1 | 0
14 | Nc1nnc(-c2cc3ccccc3oc2=O)s1 | 8
15 | CC(C(=O)OCn1nnc2ccccc2c1=O)N1C(=O)c2ccccc2C1=O (stereo not given) | 0
16 | N#Cc1c(N2C(=O)C3C4C=CC(C4)C3C2=O)sc2c1CCC2 (stereo not given) | 0
17 | Cc1ccc(S(=O)(=O)Cn2nnnc2CN(Cc2ccco2)Cc2cccs2)cc1 | 0
18 | Nc1nc2ccccc2n1C(=O)CCc1ccccc1 | 0
19 | Cc1cc(C)n(S(=O)(=O)c2cc(C(=O)O)c(Cl)cc2Cl)n1 | 0
20 | CCOc1cc(C2NC(=O)N(C)C(C)=C2C(=O)OC)cc(Br)c1O (stereo not given) | 0

Row | SMILES | inhibition [%]
21 | O=C(CN1c2cccc3cccc(c23)S1(=O)=O)N1CCOCC1 | 0
22 | C(#Cc1ccccc1)Cn1nnc2ccccc21 | 0
23 | O=C(Nc1cc(C(=O)N2CCCC2)ccc1N1CCCC1)c1ccccc1F | 2
24 | CCCCN(Cc1cc2cc(OC)ccc2[nH]c1=O)C(=O)c1ccccn1 | 1
25 | OC(CN1CCCCC1)Cn1c(C(F)(F)F)nc2ccccc21 (stereo not given) | 9
26 | C1=CC2CC1CC2CN1CCN(c2ccccc2)CC1 (stereo not given) | 5
27 | COC(=O)c1ccccc1NC(=O)C12CCC(C)(C(=O)O1)C2(C)C (stereo not given) | 0
28 | NCCN1CCN(CCN)CC1 | 0
29 | COc1ccc(-c2nc3c(c(=O)n(C)c(=O)n3C)n2CC2CC(c3ccccc3)=NO2)cc1OC (stereo not given) | 1
30 | O=C(Nc1ccccc1C(=O)NCCCn1ccnc1)c1ccccc1 | 3
31 | Nc1ccc(-c2ccc(N)cc2C(F)(F)F)c(C(F)(F)F)c1 | 0
32 | CCCn1cc(SCC(=O)NCc2ccco2)c2ccccc21 | 3
33 | O=C1CCCN1Cc1ncnn1-c1ccccc1 | 4
34 | O=C(NCc1ccccn1)Nc1ccc2c(c1)OCO2 | 4
35 | CCOP(=O)(c1ccc(N(C)C)cc1)C(O)c1ccccc1OC (stereo not given) | 5
36 | COc1ccc(-c2oc3ncn(CCN4CCOCC4)c(=N)c3c2-c2ccc(OC)cc2)cc1 | 0
37 | Cn1c(C(=O)NCCC2=CCCCC2)cc2c(=O)n3ccccc3nc21 | 0
38 | COc1ccc(N2CCN(c3ncnc4c3cnn4-c3ccc(C)cc3C)CC2)cc1 | 8
39 | Cc1cc(N2CCN(C)CC2)nc(N2CCOCC2)n1 | 0
40 | COC(=O)c1ccc(NC(=O)CN2C(=O)CSC2=O)cc1 | 5
